Test results: PubChem BioAssay
Values without a mark were called inactive.

Molecular target: Dihydroorotate dehydrogenase (quinone), mitochondrial (Plasmodium falciparum (isolate 3D7)) (UniProt Q08210)
Assay: PfDHODH enzyme inhibitors, primary screen, biochemical, C-terminal His tag, absorbance 600 nm (AID 1175);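 further: recombinant parasite enzyme with a five histidine tag at its C terminus; test concentration not given here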
Conditions: DCIP absorbance 600 nm, higher = more signal, called active from +8 up or from −8 down

Dihydroorotate dehydrogenase (quinone), mitochondrial (Plasmodium falciparum (isolate 3D7)), sequence (Q08210 whole entry, looked up): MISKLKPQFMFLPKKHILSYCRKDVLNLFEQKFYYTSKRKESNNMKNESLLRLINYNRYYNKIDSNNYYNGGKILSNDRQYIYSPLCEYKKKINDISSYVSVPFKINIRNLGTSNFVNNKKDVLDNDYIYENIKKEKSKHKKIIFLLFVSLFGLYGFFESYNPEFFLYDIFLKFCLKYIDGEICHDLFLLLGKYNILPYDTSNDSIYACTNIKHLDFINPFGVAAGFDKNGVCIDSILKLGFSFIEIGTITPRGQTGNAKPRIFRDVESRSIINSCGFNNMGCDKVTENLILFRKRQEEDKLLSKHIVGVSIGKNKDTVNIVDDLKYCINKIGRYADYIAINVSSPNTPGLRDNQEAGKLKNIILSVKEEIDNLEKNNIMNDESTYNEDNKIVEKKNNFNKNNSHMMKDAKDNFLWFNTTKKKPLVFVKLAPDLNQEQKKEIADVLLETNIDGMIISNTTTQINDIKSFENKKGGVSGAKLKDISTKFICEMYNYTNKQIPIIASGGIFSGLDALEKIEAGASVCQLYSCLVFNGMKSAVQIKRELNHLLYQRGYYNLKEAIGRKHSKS

SMILES | composite z-score
CCCC[C@H]1OB(O)C[C@H]2C1=C(COc1ccccc1)C[C@H]1C(=O)C=CC(=O)[C@H]12 | -0.973
COCCOC(=O)N1C(=O)[C@@]2(c3ccccc31)[C@H](C(=O)N1CCN(c3ncccn3)CC1)[C@H]1C(=O)O[C@H](c3ccccc3)[C@H](c3ccccc3)N1[C@@H]2c1ccccc1OCCO | -1.35
COC(=O)[C@@]1(Cc2ccccc2)[C@H]2c3cc(C(=O)N(C)C)n(CCO)c3C[C@H]2CN1C(=O)c1ccccc1 | 0.0058
[N-]=[N+]=Nc1ccccc1[C@@H]1OC(c2ccc(OCCCO)cc2)=N[C@]1(Cc1ccccc1)C(=O)NCCN1CCOCC1 | 0.417
COc1cc(C(O)C2C=CC3C(=O)N(c4ccccc4)C(=O)C3N2Nc2ccccc2)cc(OC)c1OC (stereo unspecified) | 0.484
C=CCC(OC(C)=O)[C@@H]1[C@@H](N(Cc2ccc(-c3ccccc3)cc2)C(=O)c2cccc3ccccc23)c2cc(OCCCO)ccc2N1C(=O)Cc1ccc(OC)cc1 (stereo partly specified) | -0.0892
Cc1ccc(N2C(=O)c3ccccc3[C@](C)(C(=O)NCCCN(C)C)[C@@H]2c2ccc(CO)cc2)nc1 | 0.0135
CCOC(=O)C[C@H]1[C@H](OC(=O)Cc2ccc3c(c2)OCO3)[C@@H](NC(=O)Cc2ccc(OC)cc2)c2cc(OCCCO)ccc2N1C(=O)Cc1ccc(OC)cc1 | -1.72
O=C1N(CCS(=O)(=O)c2ccccc2)c2ccccc2C[C@]12N=C(c1ccc(OCCCO)cc1)O[C@@H]2c1ccccc1 | -2.58
C=CCOC(=O)[C@@H]1[C@H]2C(=O)O[C@H](c3ccccc3)[C@H](c3ccccc3)N2[C@H](c2ccc(OCCOC(=O)[C@H]3C[C@H]4C(=O)N5CCC[C@H]5C(=O)N4[C@H]3c3cccc(OCCO)c3)cc2)[C@@]12C(=O)Nc1ccc(I)cc12 | 0.0219
COc1ccc([Si](C)(C)[C@H]2[C@H](CC(=O)N3Cc4ccccc4C[C@H]3CO)O[C@@]3(C(=O)N(c4ccccc4)c4ccccc43)[C@@H]2C)cc1 | -1.05
CCN(CC)c1ccc(N2CC=CC34O[C@@H]5C=CCCOC(=O)C5[C@H]3C(=O)N(C(C)CO)[C@@H]4C2=O)cc1 (stereo partly specified) | -0.0558
COCCOC(=O)N1C(=O)[C@@]2(c3cc(C#CC4(O)CCCCCC4)ccc31)[C@H](c1ccc(O)cc1)N1[C@H](c3ccccc3)[C@H](c3ccccc3)OC(=O)[C@H]1[C@@H]2C(=O)N1CCCCCCC1 | -1.45
COC(=O)[C@@]1(Cc2ccc(F)cc2)[C@H]2c3cc(C(=O)N(C)C)n(C)c3C[C@H]2CN1C(=O)c1ccccc1 | 0.0197
O=C(NC1CC1)[C@@H]1c2ccccc2C(=O)N(Cc2cc(C(F)(F)F)cc(C(F)(F)F)c2)[C@H]1c1ccc(CO)cc1 | -0.331
COc1ccc(C(O)C2C=CC3C(=O)NC(=O)C3N2Nc2ccc(Cl)cc2Cl)c2ccccc12 (stereo unspecified) | 0.167
O=C(NCCN1CCOCC1)[C@@H]1c2ccccc2C(=O)N(Cc2ccccc2C(F)(F)F)[C@H]1c1ccc(CO)cc1 | -0.899
CN(C)CCCCNC(=O)[C@H]1C[C@H]2C(=O)N3CCC[C@H]3C(=O)N2[C@H]1c1cccc(OCCO)c1 | 0.483

SMILES | composite z-score
COc1ccc(CCNC(=O)[C@@H]2c3ccccc3C(=O)N(Cc3ccccc3OC)[C@H]2c2ccc(CO)cc2)cc1 | 1.14
CC(C)OC(=O)CC(=O)CC(O)c1cccc([N+](=O)[O-])c1 (stereo unspecified) | -2.1
CCOC(=O)C[C@H]1[C@H](OC(=O)c2cc3ccccc3oc2=O)[C@@H](NC(=O)CC(C)C)c2cc(OCCCO)ccc2N1C(=O)Cc1ccc(OC)cc1 | -0.144
CC1=C([C@H](O)CCc2ccccc2)[C@H](CO)n2c(=O)n(-c3ccccc3)c(=O)n2C1 | -1.34
CC(C)(C)N1CC=CC23O[C@@H]4C=CCCOC(=O)C4[C@H]2C(=O)N(CCCCCCO)[C@@H]3C1=O (stereo partly specified) | 0.713
CCCCCC1=C2CNC(CC(C)C)(C(=O)OC)C=C2C(C)C1=O (stereo unspecified) | -1.09
O=C1C=C(c2ccccc2)C(=O)C2=C1CC([C@H]1Oc3ccccc3S(=O)(=O)N3CCC[C@@H]13)=CC2 | -1.54
O=C1C[C@@](C(=O)O)(c2ccc([N+](=O)[O-])cc2)[C@@H](c2ccc(CO)cc2)N1C1CCCCC1 | -0.0999
CO[C@H]1O[C@H](CO)[C@@H](OC(=O)Nc2ccccc2-c2ccccc2)[C@H](OC(=O)Nc2ccccc2)[C@H]1OC(=O)Nc1ccccc1 | -0.0626
O=C1c2ccccc2[C@@]2(Cc3ccccc3N(Cc3ccccc3)C2=O)[C@H](c2ccc(CO)cc2)N1Cc1ccccc1Cl | -3.2
CCCNC(=O)[C@@]1(c2ccc([N+](=O)[O-])cc2)CC(=O)N(C(C)C)[C@@H]1c1ccc(CO)cc1 | 0.0058
[N-]=[N+]=Nc1ccccc1C[C@@]1(C(=O)NCC(O)CO)N=C(c2ccc(OCCCO)cc2)O[C@@H]1c1ccccc1 (stereo partly specified) | 0.303
CC(C)C[C@@H]1NC(=O)[C@@H]2C[C@H](C(=O)NCCCCCCNC(=O)CS)[C@H](c3cccc(OCCO)c3)N2C1=O | 0.283
CC(=O)NCCCC[C@@H]1NC(=O)[C@H]2C[C@@H](C(=O)NCCCCCCNC(=O)CS)[C@@H](c3cccc(OCCO)c3)N2C1=O | 0.929
O=C1[C@@H]2[C@@H](CC(COc3ccccc3)=C([C@H](O)CCc3ccccc3)[C@@H]2CO)C(=O)N1Cc1ccccc1 | -2.37
O=C(NCC(O)CO)[C@@]1(CCS(=O)(=O)c2ccccc2)N=C(c2ccc(OCCCO)cc2)O[C@H]1c1ccccc1 (stereo partly specified) | -0.637
CN(C)c1ccc(C(O)C2C=CC3C(=O)N(Cc4ccccc4)C(=O)C3N2n2cnnc2)cc1 (stereo unspecified) | -0.536
COCCOC(=O)N1C(=O)[C@@]2(c3cc(C#CCC(C(=O)OC)C(=O)OC)ccc31)[C@H](C(=O)Nc1nc3ccccc3s1)[C@H]1C(=O)O[C@H](c3ccccc3)[C@H](c3ccccc3)N1[C@@H]2c1ccc(OCCO)cc1 | -0.859
